# Source: PubChem BioAssay AID504834 (National Center for Advancing Translational Sciences (NCATS), 2011)
# Values joined by “and” are separate entries in the source; they are usually repeats but may differ in a detail not shown here. Equal values may be shown once. Among all 320,000 compounds or so, about 22,000 (6.9%) were called active. Inconclusive results (about 27%) are left out. Calls come from the whole dose curve; as a rule, active = well fitted inhibition curve with a large enough effect; inconclusive = small, poorly fitted or top-dose-only effect, or another doubt; inactive = no such curve, though single readings can be large or run the other way. Shown is part of a subset that was picked to be rich in actives. More than one record can exist for a structure, and the calls need not agree.
# Assay: Primary qHTS for delayed death inhibitors of the malarial parasite plastid, 96 hour incubation
# Conditions: P. falciparum luciferase reporter growth; series mostly up to 28.7 µM; activity change, negative = inhibition: at the top concentration
# Procedure, shortened: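 Parasite growth measured via integrated firefly luciferase reporter in P. falciparum. Infected erythrocytes at 2% hematocrit, 0.05% parasitemia final were treated 96 hours at 37 C under 5% CO2, and luminescence was read.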
# % is set by controls: 0 for no effect and ±100 for the full control effect; potency is the fitted concentration of half-maximal effect.
SMILES,"activity change, negative = inhibition",Potency
Cc1cc(=O)[nH]c(N/N=C/c2ccc3c(c2)OCCO3)n1,78.7% (inactive),
Cc1nn(CC(=O)N2CCCCC2)c(=O)c2nn(-c3ccccc3)c(C)c12,-25.7% (inactive),
O=C(CN1CCN(c2ccc(Cl)cc2)CC1)c1ccccc1,-0.965% (inactive),
COc1ccc(C2=NOC(COC(=O)c3ccc4ccccc4n3)C2)cc1 (stereo not drawn),18.8% (inactive),
Cc1nnsc1C(=O)NCc1c(F)cccc1Cl,6.81% (inactive),
CCN(CC)S(=O)(=O)c1ccc2[nH]c(=O)cc(C(=O)N(C)C3CCS(=O)(=O)C3)c2c1 (stereo not drawn),-24.5% (inactive),
O=C(COC(=O)c1ccccc1Br)Nc1nnc(-c2ccccc2)o1,6.55% (inactive),
COc1ccc(CNC(=O)CSc2n[nH]c(N)n2)cc1OC,5.59% (inactive),
O=C(NNC(=O)c1cnccc1C(F)(F)F)c1ccc(Cl)cc1,41.6% (inactive),
Cc1ccc(NC(=O)COc2ccc(/C=N\NC(=O)c3cccnc3)cc2)cc1C,-17.2% (inactive),
CCOc1ccc(C(=O)CCN2CCOCC2)cc1,-16.3% (inactive),
CCn1c(SCC(=O)NNC(=O)c2ccc(OC)cc2)nnc1C(C)C,-16.7% (inactive),
Cc1cc(NC(=O)CCC(=O)N(CC(=O)NC2CCCC2)c2ccc(F)cc2)no1,40.9% (inactive),
c1ccc(C2CNCc3c2ccc2ccccc32)cc1 (stereo not drawn),,9.28 µM (active)
CCOC(=O)c1cc(NC(=O)c2cccnc2)cc(C(=O)OCC)c1,-1.24% (inactive),
COc1ccc(C(CNC(=O)COc2ccc([N+](=O)[O-])cc2)N2CCCCC2)cc1 (stereo not drawn),-21.8% (inactive),
O=C(CSc1nnc(CN2CCCC2)n1-c1ccc(F)cc1)c1ccc2c(c1)OCO2,29.9% (inactive),
COc1ccc(C)cc1NC(=O)CNCc1cccs1,,11.7 µM (active)
C=Cn1cc[n+](CC(=O)c2ccc(OC)c(OC)c2)c1,-6.61% (inactive),
C/C(=N\NC(=S)NCc1ccccc1)C1CCCCC1,,6.57 µM (active)
COc1ccc(-n2cnnc2SCC(=O)Nc2cccc(S(N)(=O)=O)c2)cc1,-2.69% (inactive),
CSc1ccc(CNC(=O)c2ccc(NC(=O)C3=CSCCO3)cc2)cc1,,7.38 µM (active)
CC1CN(C(=O)COC(=O)c2cccc(NS(=O)(=O)c3ccccc3)c2)CC(C)O1 (stereo not drawn),-10.8% (inactive),
O=C(CCN1CCCO1)N1CCCC(N2CCN(c3cccc(C(F)(F)F)c3)CC2)C1 (stereo not drawn),-24.3% (inactive),
O=C(NCCc1ccccc1)Oc1ccc(Cl)cc1,83.8% (inactive),
COC(=O)C1=C(c2ccc(C(C)=O)cc2)C[C@@H]2CC[C@H]1N2C(=O)NCCNC(C)=O,36% (inactive),

SMILES,"activity change, negative = inhibition",Potency
Cc1cc(C)cc(NC(=S)NC2CC3CCCC(C2)N3Cc2cccs2)c1 (stereo not drawn),,2.33 µM (active)
Cc1cc(C(=O)NNC(=O)c2ccccc2O)c(C)o1,57.1% (inactive),
Cn1c(O)c(C=NCCN2CCNCC2)c(=O)n(C)c1=O,,9.28 µM (active)
Cc1cccc(NC(=O)c2ccc3ccccc3n2)n1,32% (inactive),
COc1cc2c(cc1NC(=O)COC(=O)/C=C/c1ccccc1)oc1ccccc12,49.8% (inactive),
CC(=O)NCC(O)c1ccc([N+](=O)[O-])cc1 (stereo not drawn),10.7% (inactive),
CCCS(=O)(=O)Nc1ccc(-c2cn3c(n2)SCC3)cc1,60.1% (inactive),
O=C(Nc1ccc2ccccc2c1)Nc1ccc2snnc2c1,,4.65 µM (active)
O=C(Nc1cccc(Cl)c1)c1cc([N+](=O)[O-])ccc1N1CCN(CCO)CC1,,3.29 µM (active)
COc1ccc(N(CCC(=O)NCCc2ccccc2)S(=O)(=O)c2ccc(C)cc2C)cc1,28% (inactive),
CC1=CC(C)(C)NC(=S)N1NC(=O)c1ccccc1Cl,18.6% (inactive),
CN(C)P(=S)(Nc1ccccc1)C(Cl)(Cl)Cl (stereo not drawn),,8.28 µM (active)
COc1ccccc1N(C)C(=O)c1cc(S(=O)(=O)N2CCc3ccccc32)cn1C,0.199% (inactive),
O=C(Nc1ccccc1[N+](=O)[O-])C1C(c2ccccc2)=C1c1ccccc1,,13.1 µM (active)
CC[N+](CC)(CC)CCCCCCCCCC[N+](CC)(CC)CC,,0.37 µM (active)
O=[N+]([O-])c1cccc(S(=O)(=O)N2CCCCCC2)c1,10.5% (inactive),
COCCN1C=C2C(=O)C(C)(OC(=O)C3CCCC3)C(=O)C=C2C=C1c1ccsc1 (stereo not drawn),31% (inactive),
NS(=O)(=O)c1cccc(NC(=O)CC23CC4CC(CC(Br)(C4)C2)C3)c1,23.8% (inactive),
COc1ccc(N2CCN(C(=O)CSc3nc4cc(OC)c(OC)cc4cc3C#N)CC2)cc1,79% (inactive),
COc1ccc(C(=O)N2CCCC(C(=O)c3ccccc3OC)C2)cc1OC (stereo not drawn),-26.1% (inactive),
COc1ccc(OCC(=O)NNC(=O)c2ccc(-c3ccccc3)cc2)cc1,-17.4% (inactive),
Cc1nc2nc(C)c(CCC(=O)N3CCC4(CC3)OCCO4)c(C)n2n1,,11.7 µM (active)
O=C(NCc1ccc(F)cc1)C1CCC(CNc2c(N3CCOCC3)c(=O)c2=O)CC1 (stereo not drawn),-22.9% (inactive),
COc1ccc2c(c1)C(C)=CC(C)(C)N2C(=O)Nc1ccccc1,,10.4 µM (active)
Cc1ccc(N(C)C(=O)Oc2cccc3ccc(C)nc23)cc1,,0.104 µM (active)
O=C(O)C1CC=CCC1C(=O)Nc1ccccc1C(=O)N1CCN(c2ccccc2)CC1 (stereo not drawn),-3.07% (inactive),

SMILES,"activity change, negative = inhibition",Potency
COc1cccc(/C=N/NC(=O)c2[nH]nc3c2CCc2ccccc2-3)c1O,11.3% (inactive),
Cc1cccc(OP(=O)(Oc2cccc(C)c2)OC(c2ccccc2)C(F)(F)F)c1 (stereo not drawn),,13.1 µM (active)
NCC(O)c1ccc(O)cc1 (stereo not drawn),,inactive and 4.26 µM (active)
COc1cccc(/C=N\NC(=O)C2=NNC(=O)C2C)c1O (stereo not drawn),,4.15 µM (active)
c1ccc2cc3c(NCCN4CCOCC4)ccnc3cc2c1,,0.165 µM (active)
CS(=O)(=O)N1CCN(C(=O)c2cc3ccccc3oc2=O)CC1,-19.7% (inactive),
COc1ccc(NC(=O)c2cn(-c3ccccc3)nc2SC)cc1,32.2% (inactive),
CCOC(=O)CN1CCC(c2ccccc2)CC1,-21.3% (inactive),
COCCN(C(=O)CC1CCCCC1)c1c(N)n(CC(C)C)c(=O)[nH]c1=O,-19.9% (inactive),
COc1cccc2cc(C(N)=O)/c(=N\NC(=O)c3ccccc3)oc12,-23.7% (inactive),
CC1=C(C(=O)OCC2CCCCC2)C(c2ccc(F)cc2)NC(=O)N1 (stereo not drawn),1.16% (inactive),
COc1ccc(/C=N/NC(=O)c2ccc(Cl)cc2)cc1COC(C)=O,13.5% (inactive),
CC(=O)Nc1ccc(NC(=O)COc2ccccc2C(=O)Nc2cccc(Cl)c2Cl)cc1,-7.49% (inactive),
O=C(Nc1cc(C(F)(F)F)ccc1Cl)c1cc(C2CC2)on1,-29.2% (inactive),
COc1cccc(CN2CCCC(C(=O)c3ccccc3SC)C2)c1O (stereo not drawn),,1.65 µM (active)
Cn1c(CNC(=O)c2ccco2)nnc1SCC(=O)N1CCN(c2ccccc2)CC1,-1.11% (inactive),
CNC(=O)c1sc(Nc2ccc(OCc3ccccc3)cc2)nc1C,1.4% (inactive),
CCOC(=O)COc1nc(C)cc(C(F)(F)F)c1C#N,10.9% (inactive),
O=C(NC1CCCCC1)c1cc(C2CC2)on1,90.7% (inactive),
COc1ccc(-c2nc(CS(=O)CC(=O)NCc3ccccc3)c(C)o2)cc1OC (stereo not drawn),,13.1 µM (active)
COCc1c(C(=O)N/N=C\c2cccnc2)nnn1-c1nonc1N,-18.9% (inactive),
CC(CN1CCOCC1)OC(=O)c1ccc(Cl)cc1Cl (stereo not drawn),5.52% (inactive),
CCC(=O)Nc1ccc(C(=O)Nc2cccc(OC)c2)cc1,25.3% (inactive),
CC12CCC(C(=O)N(c3cccc(Cl)c3)C1=O)C2(C)C (stereo not drawn),86.3% (inactive),
Cc1cc(C)cc(N(CC(=O)NCC2CCCO2)S(=O)(=O)c2c(C)noc2C)c1 (stereo not drawn),-10.5% (inactive),
CCN(CCNC(=O)C1=C(C)C(=O)OC12CCC(C)CC2)c1ccccc1 (stereo not drawn),-21% (inactive),

SMILES,"activity change, negative = inhibition",Potency
O=C(CNC(=O)c1ccccc1Br)NNC(=O)c1cccs1,11.1% (inactive),
CCc1ccc(-c2nn(-c3ccccc3)cc2CSC(=N)N)cc1,33.9% (inactive),
Cc1ccc(NC(=O)COC(=O)CNC(=O)c2ccc(Cl)cc2Cl)cc1S(=O)(=O)N1CCOCC1,-9.37% (inactive),
CCCCn1c(N)c(N(CC)C(=O)c2ccccc2C(F)(F)F)c(=O)[nH]c1=O,14.2% (inactive),
CC1CCCC(NC(=O)c2cc(-c3ccncc3)nc3ccccc23)C1C (stereo not drawn),-15.3% (inactive),
COc1ccc(CNC(=O)COC(=O)c2c(C)nn(-c3ccccc3)c2C)cc1OC,53.4% (inactive),
CCCOc1ccc(NC(=O)C2OC3OC(C)(C)OC3C3OC(C)(C)OC23)cc1 (stereo not drawn),,10.4 µM (active)
O=C(N/N=C/c1cccc(Br)c1)c1ccc(N2CCCC2=O)cc1,11.4% (inactive),
COC(=O)C1=C(c2ccc3ccccc3c2)C[C@@H]2CC[C@H]1N2C(=O)NCCO,-21.9% (inactive),
COc1ccc(C(=O)Nc2ccc(C(=O)NCC3CCCO3)cc2)c(OC)c1OC (stereo not drawn),-8.54% (inactive),
COc1ccc(NC(=O)NCc2ccc3c(c2)OCO3)c(OC)c1,83.2% (inactive),
CN(C(=O)CN1C(=O)S/C(=C\c2ccccc2F)C1=O)C1CCS(=O)(=O)C1 (stereo not drawn),6.95% (inactive),
O=C1CN(C(=O)c2cc(F)cc(F)c2)c2ccccc2N1,21.9% (inactive),
CC(C)Cc1nnc(NC(=O)CCC(=O)Nc2ccc3cn[nH]c3c2)s1,107% (inactive),
COc1ccc(CCNC(=O)CSc2nnc(-c3cccc(F)c3)o2)cc1OC,278% (inactive),
O=C(COc1ccccc1[N+](=O)[O-])N/N=C/c1ccc[nH]1,31.6% (inactive),
CCc1nc(SCC(=O)NNC(=O)c2ccc(C)cc2)c2ccccc2n1,16.4% (inactive),
CCCCn1c(N)c(N(CCC(C)C)C(=O)COC(=O)c2cccnc2OCC)c(=O)[nH]c1=O,52.6% (inactive),
Clc1ccc(Nc2ncnc3c2nnn3Cc2ccccc2)cc1,-4.29% (inactive),
COc1ccc(CCNS(=O)(=O)c2cccc([N+](=O)[O-])c2)cc1,2.6% (inactive),
CCn1c(=O)c(=O)n(CC)c2cc(S(=O)(=O)N3CCc4ccccc43)ccc21,,13.1 µM (active)
Cc1c(OC(C)C(=O)N[C@@H](Cc2ccccc2)C(=O)O)ccc2c3c(c(=O)oc12)CCCC3 (stereo partly drawn),87.3% (inactive),
O=C(CSc1nc2ccccc2o1)N/N=C/c1ccccc1C(=O)O,195% (inactive),
Cc1nc2ncnn2c(C)c1CCC(=O)N1CCN(C(=O)c2ccco2)CC1,37% (inactive),
COc1ccccc1N(CC(=O)N1CCCCC1)S(=O)(=O)c1ccccc1,,11.7 µM (active)
